The text below walks through data of PubChem BioAssay AID1347420 (Sanford-Burnham Center for Chemical Genomics, 2020).

About 980 (75%) of roughly 1,300 compounds were called active. Inconclusive results (about 4%) are left out. The list shows a part of the results.

One may read the inhibition as the change of the read-out against control, counted positive when it falls.

The assay deals with Sulfhydryl oxidase 1 (Homo sapiens) (UniProt O00391). Put plainly: inhibition of human sulfhydryl oxidase QSOX1 – biochemical, HyperBlu H2O2 luminescence, HTS, primary screen (AID 1347420). Also: values above 100% were filed as inconclusive. As to conditions: recombinant QSOX1, HyperBlu H2O2 luminescence; at 12.5 µM; hits give high values; active = any value above zero.
Chain of Sulfhydryl oxidase 1 (Homo sapiens) (O00391 whole entry, looked up): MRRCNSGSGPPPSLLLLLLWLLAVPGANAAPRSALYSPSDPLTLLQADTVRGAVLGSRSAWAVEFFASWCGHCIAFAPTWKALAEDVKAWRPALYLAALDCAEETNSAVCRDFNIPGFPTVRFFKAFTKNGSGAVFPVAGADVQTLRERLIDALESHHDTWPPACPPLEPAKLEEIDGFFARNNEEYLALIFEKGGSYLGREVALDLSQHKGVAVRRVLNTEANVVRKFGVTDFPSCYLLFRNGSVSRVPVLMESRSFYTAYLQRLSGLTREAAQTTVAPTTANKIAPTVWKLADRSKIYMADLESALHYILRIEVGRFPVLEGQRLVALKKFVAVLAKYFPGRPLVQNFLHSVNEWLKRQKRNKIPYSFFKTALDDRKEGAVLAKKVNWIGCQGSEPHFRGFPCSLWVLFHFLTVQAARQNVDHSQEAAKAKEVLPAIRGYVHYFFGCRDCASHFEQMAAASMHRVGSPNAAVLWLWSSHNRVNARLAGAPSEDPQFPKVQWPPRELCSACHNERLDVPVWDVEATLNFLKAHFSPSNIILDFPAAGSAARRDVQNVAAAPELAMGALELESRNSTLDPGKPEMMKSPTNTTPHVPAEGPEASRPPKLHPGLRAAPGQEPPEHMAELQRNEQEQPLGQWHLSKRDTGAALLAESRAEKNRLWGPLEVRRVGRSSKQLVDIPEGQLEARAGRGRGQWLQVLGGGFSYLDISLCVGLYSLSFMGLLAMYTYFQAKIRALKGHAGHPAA
In the case of `NCCCNCCSP(=O)(O)O`, the inhibition is 7.6% (active). Turning to `CCCN(CCc1ccccc1)C1CCc2c(O)cccc2C1` (centres undefined), the inhibition was 14% (active). `O=C(c1ccccc1)c1ccc2n1CCC2C(=O)O` (centres undefined): the inhibition is 12.6% (active). Next, `CC(C(=O)O)c1cccc(C(=O)c2ccccc2)c1` (centres undefined): 8.2% (active); `C[C@@H](NCCc1ccc(O)cc1)[C@@H](O)c1ccc(O)cc1`: 14.4% (active). Take `N=C(N)c1ccccc1`: the inhibition was -0.4% (inactive). Next, `CC(CN(C)C)CN1c2ccccc2CCc2ccccc21` (centres undefined): 29.4% (active).

As for `CC(C)C[C@H](NC(=O)[C@@H](O)[C@H](N)Cc1ccccc1)C(=O)O`, the inhibition is 0.9% (active).

With `NC[C@H](O)c1ccc(O)c(O)c1`, the inhibition is 55.1% (active).

Regarding `C[C@H](Cc1ccccc1)Nc1ncnc2c1ncn2[C@@H]1O[C@H](CO)[C@H](O)C1O` (some centres undefined), the inhibition was -5.3% (inactive). Next, `NCCCCN=C(N)N`: 15.4% (active); `NC[C@@H]1O[C@H](c2ccccc2)Cc2c1ccc(O)c2O`: 71.1% (active); `CCCCCCCCc1ccc(-c2ccc(C(=O)O)cc2)cc1`: 14.5% (active). Next, `NC1C=CC=C(C(=O)O)C1` (centres undefined): 21.6% (active); `CCOC(=O)C12CC1/C(=N/O)c1ccccc1O2` (centres undefined): 11.7% (active); `Nc1nc2c(cnn2CCc2ccccc2)c2nc(-c3ccco3)nn12`: 17% (active). Next, `COc1ccc(CCN(C)CCCC(C#N)(c2cc(OC)c(OC)c(OC)c2)C(C)C)cc1OC` (centres undefined): 17% (active); `NC(=O)CNCCC(c1ccccc1)c1ccccc1`: 1.3% (active). For `OCC1NCC(O)C(O)C1O` (centres undefined), the inhibition is 14.4% (active). On to `Nc1nc(Cl)nc2c1ncn2[C@@H]1O[C@H](CO)[C@H](O)C1O` (some centres undefined), for which the inhibition was 13.7% (active). Next, `CC1=C(C)C(=O)C(CCCCC#CCCCC#CCO)=C(C)C1=O`: 32.9% (active); `Nc1cc(=O)[nH]c(N)n1`: 11.6% (active); `O=C(O)CCc1nc(-c2ccccc2)c(-c2ccccc2)o1`: -0.1% (inactive). Next, `CCCCCCCCCCC(C)(C)C(=O)Nc1c(OC)cc(OC)cc1OC`: 15.9% (active); `CN(C)C(=O)/N=N/C(=O)N(C)C`: 13.5% (active).

Turning to `COc1cc(CNC(=O)CCCCCCC(C)C)ccc1O`, the inhibition was 15.1% (active). Next, `N=C(N)SCCN`: -3.9% (inactive); `CC(=O)N[C@H]1[C@H]([C@H](O)[C@H](O)CO)OC(C(=O)O)=C[C@@H]1O`: 18.1% (active).

Turning to `O=C(CCc1ccc(O)cc1)c1c(O)cc(O)cc1O`, the inhibition was 35.5% (active). Next, `NC1(C(=O)O)CCCCC1`: 12.2% (active); `Fc1ccc(C(c2ccc(F)cc2)N2CCN(C/C=C/c3ccccc3)CC2)cc1`: 5.6% (active); `O=c1[nH]c(=O)c2nc3ccccc3nc2[nH]1`: 3.9% (active). Next, `c1cc(CN2CCCCC2)cc(OCCCNc2nc3ccccc3s2)c1`: 7.9% (active). As to `c1ccc2c(c1)CCCC2C1=NCCN1` (centres undefined), the inhibition was 7.7% (active). Next, `Cc1cccc(C#Cc2ccccc2)n1`: 15.5% (active). In the case of `CNc1ncnc2c1ncn2[C@H]1C[C@H](OP(=O)(O)O)[C@@H](COP(=O)(O)O)O1`, the inhibition was 13.4% (active).

In the case of `CCOC(=O)C(C)(C)Oc1ccc(Cl)cc1`, the inhibition is -1.7% (inactive). Next, `CCn1nc(C(=O)O)c(=O)c2cc3c(cc21)OCO3`: 0% (inactive); `O=C(CCCN1CCC(O)(c2cccc(C(F)(F)F)c2)CC1)c1ccc(F)cc1`: 1.8% (active); `OC(CN1CCC(Cc2ccc(F)cc2)CC1)c1ccc(Cl)cc1` (centres undefined): 1.3% (active). Next, `CC#CCOC(=O)c1c(C)nc2sc3c(c2c1N)CCC(O)C3` (centres undefined): -4.2% (inactive); `CN1CCN(CCCN2c3ccccc3Sc3ccc(C(F)(F)F)cc32)CC1`: 97% (active); `CCCN(CCC)CCc1cccc2c1CC(=O)N2`: -8.3% (inactive). Next, `O=C(O)C1CCCN(CCC=C(c2ccccc2)c2ccccc2)C1` (centres undefined): 3.5% (active). Turning to `Cn1cnc2c1c(=O)[nH]c(=O)n2C`, the inhibition is 0% (inactive). Next, `CN(C)C(N)=NCCC[C@H](N)C(=O)O`: -1.4% (inactive). Next, `COc1cc2c(CCNC(C)=O)c[nH]c2cc1Cl`: 14.3% (active); `N[C@@H](COP(=O)(O)O)C(=O)O`: 1.7% (active); `OC[C@H]1O[C@@H](n2cnc3c(NC4CCCCC4)ncnc32)[C@H](O)[C@@H]1O`: 19.1% (active). Next, `Clc1nccc2c1ccc1ccccc12`: 5.5% (active); `CCCn1c(=O)c2c(ncn2C)n(CCC)c1=O`: 11.9% (active); `NC(N)=NCCC[C@H](N)C(=O)O`: -5.3% (inactive).

With `Cc1nc2ccccn2c(=O)c1CCN1CCC(C(=O)c2ccc(F)cc2)CC1`, the inhibition is 5.5% (active). Next, `Nc1ccc(N2C(=O)c3ccccc3C2=O)c(Cl)c1`: 7.7% (active). Next, `COc1ccc(CCN(C)CCCC(C#N)(c2ccc(OC)c(OC)c2)C(C)C)cc1OC` (centres undefined): 9.1% (active).

In the case of `CN=C(NC#N)NCCSCc1nc[nH]c1C`, the inhibition was 13.2% (active).

Consider `COc1nc(C)nc(Cl)c1NC1=NCCN1`, for which the inhibition is 12.9% (active). For `CC(C)OC(=O)C(C)(C)Oc1ccc(C(=O)c2ccc(Cl)cc2)cc1`, the inhibition is 1.9% (active). Next, `CN(C)c1nc(N(C)C)nc(N(C)C)n1`: 31.3% (active); `CCCCCC(O)c1cccc(OCc2ccc3ccccc3n2)c1` (centres undefined): -4.5% (inactive). Next, `Cn1c(=O)c2c(nc(/C=C/c3cccc(Cl)c3)n2C)n(C)c1=O`: 8.5% (active); `CCCCCC(O)CCCC(=O)O` (centres undefined): -0.3% (inactive); `CCN(CC)CCNC(=O)c1cc(Cl)c(N)cc1OC`: 2.2% (active). Next, `CN1CC(O)C(O)C(O)C1CO` (centres undefined): 11.1% (active).
